Source: the supplement of paper PMC10849652
Targets with a hit are over-represented here; the source holds about 7,900 in all. About 0.6% of all pairs of compound and target were hits. Unmarked numbers belong to inactive results.

How the values were obtained:
Assay in all cases: log2 fold change, soluble protein after heating vs DMSO (PISA); higher = thermal stabilisation; K562 cells, 10 uM, 30 min; active = over 0.2 and 3.5 SD of the protein, either way, in both replicates (recomputed)
saracatinib = compound: CN1CCN(CCOc2cc(OC3CCOCC3)c3c(Nc4c(Cl)ccc5c4OCO5)ncnc3c2)CC1 [saracatinib]
Summary of the method: (§1)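 For each measurement, 10 μM compound was applied for 30 min to K562 cells at 2×10^6 cells/mL. Aliquots were heated for 3 min across 48°C-58°C, pooled, and extracted in PBS with 0.5% NP-40 at 4°C; the supernatant after 21,000xg for 90 min was soluble protein. This was quantified by TMTpro 16plex LC-MS/MS with channel sums equalised, and thermal stability was reported relative to control samples from duplicates, on a log2 fold-change scale.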

[1] = compound: CNC(=O)C1=CC=CC=C1NC2=NC(=NC=C2Cl)NC3=C(C=C(C=C3)N4CCOCC4)OC
Summary of the method: as §1

rucaparib = compound: CNCc1ccc(-c2[nH]c3cc(F)cc4c3c2CCNC4=O)cc1 [rucaparib]
Summary of the method: as §1

[2] = compound: CNc1nc(-c2ccc3c(N)n[nH]c3c2)cc(N2C[C@@H](C(=O)NC3CCCCC3)CC[C@H]2C)n1
Summary of the method: as §1

encorafenib = compound: COC(=O)N[C@@H](C)CNc1nccc(-c2cn(C(C)C)nc2-c2cc(Cl)cc(NS(C)(=O)=O)c2F)n1 [encorafenib]
Summary of the method: as §1

[3] = compound: COC1=CC=C(C=C1)CN2C=CC3=C2C=C(C=C3)C(=O)NO
Summary of the method: as §1

alisertib = compound: COc1cc(Nc2ncc3c(n2)-c2ccc(Cl)cc2C(c2c(F)cccc2OC)=NC3)ccc1C(=O)O [alisertib]
Summary of the method: as §1

[4] = compound: COc1cccc2cc(-c3nc([C@H]4CC[C@H](C(=O)O)CC4)n4ncnc(N)c34)[nH]c12
Summary of the method: as §1

alvocidib = compound: CN1CC[C@H](c2c(O)cc(O)c3c(=O)cc(-c4ccccc4Cl)oc23)[C@H](O)C1 [alvocidib]
Summary of the method: as §1

Tubastatin A = compound: CN1CCc2c(c3ccccc3n2Cc2ccc(C(=O)NO)cc2)C1 [Tubastatin A]
Summary of the method: as §1

defactinib = compound: CNC(=O)c1ccc(Nc2ncc(C(F)(F)F)c(NCc3nccnc3N(C)S(C)(=O)=O)n2)cc1 [defactinib]
Summary of the method: as §1

[5] = compound: COC(=O)[C@H](CCSC)NC(=O)C1=C(C=C(C=C1)NC[C@H](CS)N)C2=CC=CC=C2
Summary of the method: as §1

zotarolimus = compound: CO[C@H]1C[C@@H]2CC[C@@H](C)[C@@](O)(O2)C(=O)C(=O)N2CCCC[C@H]2C(=O)O[C@H]([C@H](C)C[C@@H]2CC[C@H](n3cnnn3)[C@H](OC)C2)CC(=O)[C@H](C)/C=C(\C)[C@@H](O)[C@@H](OC)C(=O)[C@H](C)C[C@H](C)/C=C/C=C/C=C/1C [zotarolimus]
Summary of the method: as §1

idasanutlin = compound: COc1cc(C(=O)O)ccc1NC(=O)[C@@H]1N[C@@H](CC(C)(C)C)[C@](C#N)(c2ccc(Cl)cc2F)[C@H]1c1cccc(Cl)c1F [idasanutlin]
Summary of the method: as §1

pictilisib = compound: CS(=O)(=O)N1CCN(Cc2cc3nc(-c4cccc5[nH]ncc45)nc(N4CCOCC4)c3s2)CC1 [pictilisib]
Summary of the method: as §1

gefitinib = compound: COc1cc2ncnc(Nc3ccc(F)c(Cl)c3)c2cc1OCCCN1CCOCC1 [gefitinib]
Summary of the method: as §1

sotrastaurin = compound: CN1CCN(c2nc(C3=C(c4c[nH]c5ccccc45)C(=O)NC3=O)c3ccccc3n2)CC1 [sotrastaurin]
Summary of the method: as §1

filanesib = compound: CON(C)C(=O)N1N=C(c2cc(F)ccc2F)S[C@@]1(CCCN)c1ccccc1 [filanesib]
Summary of the method: as §1

[6] = compound: COc1cc2nc(-c3cc(F)ccc3O)nc(N[C@@H]3CNC[C@H]3C(C)(C)O)c2cc1OC
Summary of the method: as §1

lapatinib = compound: CS(=O)(=O)CCNCc1ccc(-c2ccc3ncnc(Nc4ccc(OCc5cccc(F)c5)c(Cl)c4)c3c2)o1 [lapatinib]
Summary of the method: as §1

Target: SREBF1 isoform 4 (UniProt P36956)
UniProt P36956, sequence (P36956 whole entry, looked up): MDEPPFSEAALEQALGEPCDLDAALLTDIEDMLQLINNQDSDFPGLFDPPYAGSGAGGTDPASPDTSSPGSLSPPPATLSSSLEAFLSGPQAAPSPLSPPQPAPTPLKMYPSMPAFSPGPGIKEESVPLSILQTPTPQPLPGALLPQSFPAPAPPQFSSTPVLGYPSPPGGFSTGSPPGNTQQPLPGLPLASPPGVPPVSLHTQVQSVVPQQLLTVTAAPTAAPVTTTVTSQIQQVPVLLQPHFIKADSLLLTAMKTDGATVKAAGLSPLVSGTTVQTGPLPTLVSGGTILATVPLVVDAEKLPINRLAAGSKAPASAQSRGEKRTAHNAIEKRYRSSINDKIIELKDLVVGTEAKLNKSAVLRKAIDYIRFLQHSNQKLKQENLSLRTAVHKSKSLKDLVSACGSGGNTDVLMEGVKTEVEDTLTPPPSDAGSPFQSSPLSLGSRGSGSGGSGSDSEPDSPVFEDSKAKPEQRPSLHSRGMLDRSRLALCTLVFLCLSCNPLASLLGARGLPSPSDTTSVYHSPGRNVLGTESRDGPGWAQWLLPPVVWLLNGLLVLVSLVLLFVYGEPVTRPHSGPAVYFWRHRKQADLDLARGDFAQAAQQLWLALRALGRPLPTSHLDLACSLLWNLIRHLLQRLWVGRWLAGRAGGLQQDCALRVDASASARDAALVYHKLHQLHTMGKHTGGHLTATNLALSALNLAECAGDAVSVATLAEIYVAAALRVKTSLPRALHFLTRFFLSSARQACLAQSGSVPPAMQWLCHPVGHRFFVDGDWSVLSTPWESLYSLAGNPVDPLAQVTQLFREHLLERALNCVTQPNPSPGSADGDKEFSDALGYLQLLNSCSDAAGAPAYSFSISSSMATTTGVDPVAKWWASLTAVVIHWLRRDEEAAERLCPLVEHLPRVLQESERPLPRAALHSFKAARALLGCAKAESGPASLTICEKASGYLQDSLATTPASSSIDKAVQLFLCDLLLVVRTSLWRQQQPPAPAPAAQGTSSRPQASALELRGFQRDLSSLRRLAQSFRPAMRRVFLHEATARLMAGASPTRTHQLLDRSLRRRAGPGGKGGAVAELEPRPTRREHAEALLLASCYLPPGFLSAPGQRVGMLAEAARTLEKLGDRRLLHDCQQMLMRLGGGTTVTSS
- log2 fold change (saracatinib): 0.077
- log2 fold change [1]: 0.033
- log2 fold change (rucaparib): -0.164
- log2 fold change [2]: 0.045
- log2 fold change (encorafenib): 0.044
- log2 fold change [3]: -0.089
- log2 fold change (alisertib): -0.014
- log2 fold change [4]: 0.098

Target: SLC46A1 (UniProt Q96NT5)
- log2 fold change (alvocidib): 0.193
- log2 fold change (Tubastatin A): 0.067
- log2 fold change [1]: 0.085
- log2 fold change (defactinib): 0.034
- log2 fold change (rucaparib): -0.081
- log2 fold change (encorafenib): -0.051
- log2 fold change [5]: -0.011
- log2 fold change (zotarolimus): -0.095
- log2 fold change (idasanutlin): -0.107
- log2 fold change (pictilisib): 0.061

Target: SSB (UniProt E7ERC4)
- log2 fold change (saracatinib): -0.05
- log2 fold change (defactinib): -0.205
- log2 fold change [2]: 0.018
- log2 fold change [5]: -0.092
- log2 fold change (alisertib): 0.494
- log2 fold change [4]: -0.37
- log2 fold change (pictilisib): -0.086

Target: SPIRE1 (UniProt Q08AE8)
UniProt Q08AE8, sequence (Q08AE8 whole entry, looked up): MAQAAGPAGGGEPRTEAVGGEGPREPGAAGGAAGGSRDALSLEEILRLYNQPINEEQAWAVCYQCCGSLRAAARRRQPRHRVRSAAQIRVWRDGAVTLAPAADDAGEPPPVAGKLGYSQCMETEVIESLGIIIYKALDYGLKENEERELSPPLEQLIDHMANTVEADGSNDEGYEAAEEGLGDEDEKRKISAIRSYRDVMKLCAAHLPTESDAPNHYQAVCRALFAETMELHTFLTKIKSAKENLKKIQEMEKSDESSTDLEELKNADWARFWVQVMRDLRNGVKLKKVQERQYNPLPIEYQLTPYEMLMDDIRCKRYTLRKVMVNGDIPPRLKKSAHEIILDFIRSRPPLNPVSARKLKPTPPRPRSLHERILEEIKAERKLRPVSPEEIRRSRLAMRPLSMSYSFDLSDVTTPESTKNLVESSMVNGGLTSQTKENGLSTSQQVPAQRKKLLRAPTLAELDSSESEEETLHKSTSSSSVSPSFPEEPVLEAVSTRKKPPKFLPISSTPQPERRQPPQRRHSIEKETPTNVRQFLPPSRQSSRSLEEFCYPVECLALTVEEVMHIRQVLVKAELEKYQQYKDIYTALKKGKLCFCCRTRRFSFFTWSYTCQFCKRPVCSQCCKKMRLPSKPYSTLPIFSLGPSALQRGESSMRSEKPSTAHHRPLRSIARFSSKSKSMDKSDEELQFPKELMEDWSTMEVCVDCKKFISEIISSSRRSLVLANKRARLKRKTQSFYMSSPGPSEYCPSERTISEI
- log2 fold change (alvocidib): 0.153
- log2 fold change (Tubastatin A): 0.141
- log2 fold change [1]: -0.166
- log2 fold change (defactinib): 0.047
- log2 fold change (rucaparib): 0.035
- log2 fold change (encorafenib): -0.105
- log2 fold change [5]: -0.074
- log2 fold change [3]: -0.509 (active)
- log2 fold change (zotarolimus): -0.051
- log2 fold change (idasanutlin): -0.023
- log2 fold change (alisertib): -0.033
- log2 fold change (gefitinib): -0.013
- log2 fold change [4]: 0.049
- log2 fold change (pictilisib): 0.188

Target: SNRK (UniProt Q9NRH2)
UniProt Q9NRH2, sequence (Q9NRH2 whole entry, looked up): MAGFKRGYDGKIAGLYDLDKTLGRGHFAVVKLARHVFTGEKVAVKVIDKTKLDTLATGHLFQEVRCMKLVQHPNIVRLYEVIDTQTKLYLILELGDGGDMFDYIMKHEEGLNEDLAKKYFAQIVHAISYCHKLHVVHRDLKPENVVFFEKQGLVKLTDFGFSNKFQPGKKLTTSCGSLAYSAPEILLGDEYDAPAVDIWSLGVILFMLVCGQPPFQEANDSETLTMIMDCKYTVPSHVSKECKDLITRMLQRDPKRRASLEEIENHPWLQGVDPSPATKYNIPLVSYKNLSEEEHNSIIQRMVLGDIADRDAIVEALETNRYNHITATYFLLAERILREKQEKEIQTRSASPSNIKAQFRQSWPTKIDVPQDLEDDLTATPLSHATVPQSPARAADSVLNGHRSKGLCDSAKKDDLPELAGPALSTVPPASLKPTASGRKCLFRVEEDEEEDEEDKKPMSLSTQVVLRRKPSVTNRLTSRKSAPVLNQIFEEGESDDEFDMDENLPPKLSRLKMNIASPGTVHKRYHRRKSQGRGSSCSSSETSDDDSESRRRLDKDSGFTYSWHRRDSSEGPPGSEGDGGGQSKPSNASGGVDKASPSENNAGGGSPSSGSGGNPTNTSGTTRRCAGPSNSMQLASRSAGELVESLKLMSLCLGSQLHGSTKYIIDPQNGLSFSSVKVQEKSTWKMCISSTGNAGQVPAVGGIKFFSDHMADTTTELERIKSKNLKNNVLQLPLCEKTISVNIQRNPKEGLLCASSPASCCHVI
- log2 fold change (saracatinib): -0.092
- log2 fold change (sotrastaurin): 0.003
- log2 fold change (rucaparib): -0.099
- log2 fold change [2]: 0.011
- log2 fold change (encorafenib): 0.002
- log2 fold change [3]: 0.15
- log2 fold change (filanesib): 0.158
- log2 fold change [6]: 0.84 (active)
- log2 fold change (lapatinib): 0.016

Target: SOX5 (UniProt P35711)
UniProt P35711, sequence (P35711 whole entry, looked up): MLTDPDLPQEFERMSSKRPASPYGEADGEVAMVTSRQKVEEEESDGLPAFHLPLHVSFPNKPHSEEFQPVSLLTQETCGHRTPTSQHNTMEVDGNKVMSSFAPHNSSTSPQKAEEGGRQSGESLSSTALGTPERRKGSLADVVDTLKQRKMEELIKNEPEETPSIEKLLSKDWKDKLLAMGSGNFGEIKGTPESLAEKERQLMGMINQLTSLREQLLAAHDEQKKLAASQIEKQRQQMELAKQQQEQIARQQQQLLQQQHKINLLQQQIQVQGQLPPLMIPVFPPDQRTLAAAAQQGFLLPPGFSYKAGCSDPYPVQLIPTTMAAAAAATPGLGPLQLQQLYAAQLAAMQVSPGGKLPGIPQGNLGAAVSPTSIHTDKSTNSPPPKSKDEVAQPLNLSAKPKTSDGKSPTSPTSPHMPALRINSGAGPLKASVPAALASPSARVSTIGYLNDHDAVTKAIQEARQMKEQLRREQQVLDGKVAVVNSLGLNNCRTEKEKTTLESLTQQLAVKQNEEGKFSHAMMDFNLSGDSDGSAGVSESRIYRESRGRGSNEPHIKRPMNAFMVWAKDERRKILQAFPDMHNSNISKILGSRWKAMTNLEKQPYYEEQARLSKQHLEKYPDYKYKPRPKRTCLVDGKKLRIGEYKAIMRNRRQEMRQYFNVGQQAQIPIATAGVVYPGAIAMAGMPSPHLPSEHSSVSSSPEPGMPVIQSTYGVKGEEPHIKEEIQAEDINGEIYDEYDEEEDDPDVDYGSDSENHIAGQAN
- log2 fold change (sotrastaurin): -0.014
- log2 fold change (alvocidib): -0.163
- log2 fold change (Tubastatin A): 0.263
- log2 fold change [1]: -0.053
- log2 fold change (defactinib): -0.224
- log2 fold change [5]: 0.064
- log2 fold change [3]: -0.087
- log2 fold change (filanesib): -0.08
- log2 fold change (zotarolimus): -0.058
- log2 fold change (idasanutlin): 0.006
- log2 fold change (alisertib): -0.089
- log2 fold change [6]: -0.055
- log2 fold change (gefitinib): -0.012
- log2 fold change [4]: 0.105
- log2 fold change (lapatinib): 0.051

Target: SLC8B1 (UniProt Q6J4K2)
UniProt Q6J4K2, sequence (Q6J4K2 whole entry, looked up): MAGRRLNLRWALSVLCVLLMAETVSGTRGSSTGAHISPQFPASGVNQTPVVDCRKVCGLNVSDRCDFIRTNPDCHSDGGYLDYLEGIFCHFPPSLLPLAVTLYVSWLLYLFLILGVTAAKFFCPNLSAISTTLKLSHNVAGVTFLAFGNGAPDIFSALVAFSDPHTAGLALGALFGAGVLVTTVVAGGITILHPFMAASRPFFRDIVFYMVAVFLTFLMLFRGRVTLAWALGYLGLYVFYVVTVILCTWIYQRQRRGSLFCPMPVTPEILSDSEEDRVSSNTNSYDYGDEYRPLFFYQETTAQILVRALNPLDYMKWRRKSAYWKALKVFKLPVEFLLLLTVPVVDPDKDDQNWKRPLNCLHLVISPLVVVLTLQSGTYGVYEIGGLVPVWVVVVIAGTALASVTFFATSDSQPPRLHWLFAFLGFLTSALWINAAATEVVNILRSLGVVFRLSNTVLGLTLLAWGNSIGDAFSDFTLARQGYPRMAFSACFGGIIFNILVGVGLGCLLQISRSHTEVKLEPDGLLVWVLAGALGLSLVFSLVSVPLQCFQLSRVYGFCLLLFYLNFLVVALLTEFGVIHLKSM
- log2 fold change (saracatinib): 0.036
- log2 fold change (alvocidib): 0.012
- log2 fold change [1]: -0.019
- log2 fold change (defactinib): 0.029
- log2 fold change [2]: -0.176
- log2 fold change [5]: -0.028
- log2 fold change [3]: 0.044
- log2 fold change (zotarolimus): -0.097
- log2 fold change (idasanutlin): -0.034
- log2 fold change [6]: 0.132
- log2 fold change (lapatinib): 0.066
- log2 fold change (pictilisib): 0.016

Target: SLC39A1 (UniProt Q9NY26)
UniProt Q9NY26, sequence (Q9NY26 whole entry, looked up): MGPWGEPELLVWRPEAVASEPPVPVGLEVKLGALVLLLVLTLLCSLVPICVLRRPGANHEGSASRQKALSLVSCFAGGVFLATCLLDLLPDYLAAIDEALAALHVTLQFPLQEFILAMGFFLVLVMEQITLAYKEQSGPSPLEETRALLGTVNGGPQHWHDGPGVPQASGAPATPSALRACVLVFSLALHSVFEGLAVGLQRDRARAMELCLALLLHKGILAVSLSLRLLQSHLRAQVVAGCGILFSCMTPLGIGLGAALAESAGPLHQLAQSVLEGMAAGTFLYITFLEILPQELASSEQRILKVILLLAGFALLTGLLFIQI
- log2 fold change (alvocidib): 0.072
- log2 fold change [1]: -0.129
- log2 fold change (zotarolimus): -0.15
- log2 fold change (pictilisib): -0.053

Target: SYK (UniProt P43405)
- log2 fold change (saracatinib): -0.151
- log2 fold change (alvocidib): -0.168
- log2 fold change (Tubastatin A): 0.355
- log2 fold change [1]: -0.113
- log2 fold change (defactinib): 0.249
- log2 fold change (rucaparib): 0.258
- log2 fold change [2]: 0.03
- log2 fold change (encorafenib): 0.112
- log2 fold change [5]: -0.012
- log2 fold change [3]: 0.085
- log2 fold change (zotarolimus): 0.066
- log2 fold change (idasanutlin): 0.25
- log2 fold change [6]: 0.204
- log2 fold change (lapatinib): 0.06

Target: SLC35B4 (UniProt Q969S0)
UniProt Q969S0, sequence (Q969S0 whole entry, looked up): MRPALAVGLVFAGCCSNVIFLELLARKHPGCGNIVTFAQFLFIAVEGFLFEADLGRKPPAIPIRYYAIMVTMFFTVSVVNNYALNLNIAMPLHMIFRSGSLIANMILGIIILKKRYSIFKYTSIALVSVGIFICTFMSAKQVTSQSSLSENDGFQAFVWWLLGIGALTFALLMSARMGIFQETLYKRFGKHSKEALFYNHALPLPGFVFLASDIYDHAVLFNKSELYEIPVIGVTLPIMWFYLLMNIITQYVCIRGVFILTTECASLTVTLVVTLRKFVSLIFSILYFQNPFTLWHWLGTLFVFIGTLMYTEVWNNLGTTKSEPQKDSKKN
- log2 fold change (sotrastaurin): 0.012
- log2 fold change (Tubastatin A): 0.014
- log2 fold change [1]: 0.046
- log2 fold change (defactinib): 0.086
- log2 fold change (rucaparib): 0.036
- log2 fold change (encorafenib): -0.015
- log2 fold change [5]: -0.146
- log2 fold change [3]: -0.076
- log2 fold change (filanesib): -0.119
- log2 fold change (idasanutlin): 0.027
- log2 fold change (alisertib): 0.032
- log2 fold change (gefitinib): 0.149
- log2 fold change [4]: 0.076
